AmpC inh no detg: inhibitors of E. coli AmpC beta-lactamase without detergent. P00811. AmpC nitrocefin hydrolysis, absorbance 480 nm, 0.0001% Triton. Potency, µM (series often up to 57.1 µM), for inactives: at the top dose activity change, negative = inhibition, usual class: inhibitors. actives 0.52% (n = 330,000). AID 485341;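 also: plate controls were no compound for no effect and no enzyme for full effect; nearly all actives have a fitted effect of over 20% in size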
Target sequence (P00811 whole entry, looked up): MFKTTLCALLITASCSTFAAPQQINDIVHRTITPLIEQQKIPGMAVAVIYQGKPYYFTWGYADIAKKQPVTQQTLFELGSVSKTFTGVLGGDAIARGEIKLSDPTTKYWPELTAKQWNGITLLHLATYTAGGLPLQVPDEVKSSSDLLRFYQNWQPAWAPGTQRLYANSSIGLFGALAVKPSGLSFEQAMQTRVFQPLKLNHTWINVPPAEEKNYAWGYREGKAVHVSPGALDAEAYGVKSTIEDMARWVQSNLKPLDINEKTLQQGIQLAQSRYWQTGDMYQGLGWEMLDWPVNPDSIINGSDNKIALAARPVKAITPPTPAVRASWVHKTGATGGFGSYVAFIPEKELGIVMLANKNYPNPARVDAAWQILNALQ
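20 mM phosphate pH 7.0 + 0.01% (detergent screen) or 0.0001% Triton X-100; 5.3 nM AmpC reagent; cpd preinc 15 min RT; nitrocefin (800 uM stock) to start; A480 q20 s × 4 min; Activity was normalised to no-enzyme and no-compound control wells.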
AmpC detergent: blocks E. coli AmpC beta-lactamase in detergent assay; P00811; AmpC hydrolysis of nitrocefin, absorbance 480 nm, 0.01% Triton; Potency, µM (highest dose often 114 µM), inactives show at the highest dose activity change, negative = inhibition, usual class: inhibitors; actives 0.041% (n = 370,000); AID 485294;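 also: 0% = no-compound wells and -100% = no-enzyme wells; nearly all actives have a fitted effect of over 25% in size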
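20 mM phosphate pH 7.0 + 0.01% (detergent screen) or 0.0001% Triton X-100; 5.3 nM AmpC reagent; cpd preinc 15 min RT; nitrocefin (800 uM stock) to start; A480 q20 s × 4 min; Activity was normalised to no-enzyme and no-compound control wells.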
Pf growth 96h: P. falciparum growth inhibition at 96 hours; Potency, µM (doses to about 28.7 µM), inactives show at the highest dose activity change, negative = inhibition, actives largely listed as inhibitors; P. falciparum luciferase reporter growth, 96 h; actives 6.9% (n = 320,000); also: % is scaled to controls: 0 for no effect and ±100 for the full control effect
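Delayed-death screen, second-generation endpoint: infected erythrocytes, 2% hematocrit, 0.05% parasitemia final; 96 hours at 37 C, 5% CO2; luciferase detection reagent; luminescence decrease equals reduced growth.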
Sm TGR block: blocks Schistosoma mansoni thioredoxin glutathione reductase. purified TGR, DTNB reduction, TNB absorbance 405 nm. AID 485364. Q962Y6. Potency, µM (highest dose often 114 µM), for the others: at the top dose activity change, negative = inhibition, most hits filed as inhibitors. actives 3% (n = 360,000); also: % is scaled to controls: 0 for no effect and ±100 for the full control effect; nearly all actives have a fitted effect of over 60% in size
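Kinetic colorimetric format: TGR-catalysed, NADPH-driven DTNB reduction monitored via TNB absorbance. Enzyme dispensed at 20 nM; compound exposure 15 min at room temperature before reaction start.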
SARS PLP yeast: blocks SARS-CoV papain-like protease in a yeast assay. Potency, µM (top dose mostly 32.9 µM), for the others: at the top dose activity, positive = growth rescue, actives largely listed as activators. actives 0.19% (n = 330,000). S. cerevisiae expressing SARS-CoV PLpro, growth rescue; calls by dose curve; also: 0% is about no effect; nearly all actives have a fitted effect of over 55% in size
Pf growth 48h: inhibits P. falciparum growth in the first generation, 48 h; P. falciparum luciferase growth in erythrocytes, 48 h; Potency, µM (top dose mostly 28.7 µM), without a hit: at the top dose activity change, negative = inhibition, most hits filed as inhibitors; actives 5.9% (n = 310,000); AID 504832; also: % is scaled to controls: 0 for no effect and ±100 for the full control effect
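Luciferase-expressing P. falciparum in infected erythrocytes (2% hematocrit, 0.1% parasitemia final) in RPMI 1640/0.5% Albumax were exposed to compound for 48 hours at 37 C, 5% CO2; growth read as luminescence.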
* = called active by the depositor; ? = inconclusive; / = not tested or not shown; ! = not active in a repeat; [ ] = dose if it differs, or a comment. Sampled rows, rich in hits. Any-hit rate of the full collection: about 12%. Unless noted, calls follow the shape of the dose curve; as a rule, active = well fitted curve in the direction sought with a large enough effect; inconclusive = small, poorly fitted or top-dose-only effect, or another doubt; inactive = no such curve, though single readings can be large; an effect the other way counts as inactive or inconclusive. Potency is read from the fitted curve at half-maximal effect.

SMILES	AmpC inh no detg	AmpC detergent	Pf growth 96h	Sm TGR block	SARS PLP yeast	Pf growth 48h
Cc1ccc(NC(=O)Cn2nnc(-c3ccccc3)n2)c(C)c1	/	-5%	/	2%	/	/
Cc1cccc([C@@H]2[C@@H]3C(=O)N(Cc4ccccc4)C(=O)[C@@H]3[C@]3(Cc4ccccc4)C(=O)N(c4ccccc4)C(=O)N23)c1	23%	-2%	8.3µM*	-15%	-13%	10µM*
O=C(O)CN1C(=O)Nc2ccc(Br)cc2C1c1ccccc1 (configuration not stated)	-11%	3%	6%	24%[11.4 µM]	0%	/
CC1=C(C(=O)OCc2ccc(C)cc2)C(c2ccccc2C(F)(F)F)CC(=O)N1 (configuration not stated)	/	-6%	/	6%	/	/
COc1ccc(CNC(=O)c2ccc(CN3C(=O)C(C)=C(c4ccc(C)cc4)S3(=O)=O)cc2)cc1	/	23%	/	-9%	/	/
Cn1c(=O)c(NC2CCCCC2)c2c3c(cccc31)C(=O)c1ccccc1-2	-20%	-7%	0%	13%	1%	13µM*
C=C(C)COc1ccc2c(C)c(CC(=O)N3C[C@H]4C[C@@H](C3)c3cccc(=O)n3C4)c(=O)oc2c1	141%	?	?	-8%	-4%	?
O=C(NCCCn1ccnc1)c1cccc(Br)c1	-13%	-8%	14%	-28%	1%	17%
O=C(NN1CCOCC1)c1cc(-c2cccc(Cl)c2)nc2ccccc12	-23%	-6%	25%	12%	-1%	1%
Cc1ccc(C)c(N2CCN(S(=O)(=O)c3ccc4c(c3)NC(=O)CS4)CC2)c1	-44%	-6%	7.4µM*	-2%	21%	-27%
Cc1cc(NC(=O)c2cccc(S(=O)(=O)N3c4ccccc4CC3C)c2)no1 (configuration not stated)	-7%	0%	5.2µM*	11%	4%	3.3µM*
C[C@H](CCC(=O)O)[C@H]1CC[C@H]2[C@@H]3[C@H](O)C[C@@H]4C[C@H](O)CC[C@]4(C)[C@H]3C[C@H](O)[C@]12C	169%	?	12µM*!	-2%	0%	9.3µM*!
C#CCOCCOCCOCCNc1nc(N2CCN(C(=O)Cn3cc(CCCN=C(N)N)nn3)CC2)nc(N2CCN(C(=O)[C@H](CCCCN)n3cc(CCCC)nn3)CC2)n1	289%	0%	12µM*	-9%	0%	12µM*
COC(=O)C(Cc1ccccc1)NC(=O)CCNC(=O)c1ccco1 (configuration not stated)	-6%	?	13%	-2%	-3%	12%
C=CCn1c(=O)/c(=C/c2cc(OC)c(OC)c(OC)c2)s/c1=C(/C#N)c1nc2ccccc2n1C	-1%	?	80%	0%	0%	5.2µM*
Oc1ccccc1N1CCN(c2ncnc3scc(-c4ccc(F)cc4)c23)CC1	-12%	-3%	?	-14%	/	13µM*
COc1ccc(-c2nn(-c3ccccc3)cc2C(=O)N(C)C)cc1	14%	-7%	?	0%	0%	34%
O=C1NC(Cc2c[nH]c3ccccc23)C(=O)N1CCOc1ccc(F)cc1 (configuration not stated)	-8%	-8%	4%	-7%	1%	6%
CC(C)CN1CCC(CN(C)Cc2nc(-c3cnccn3)no2)CC1	-6%	8%	10%	-24%	1%	4%
CCOC(=O)c1c(SCC(=O)Nc2nc3ccc(C)cc3s2)nc(=O)[nH]c1C	/	2%	/	-2%	/	/
CN(C)C(CNC(=O)c1cc(-c2ccco2)nc2ccccc12)c1ccccc1 (configuration not stated)	-19%	/	/	/	10µM*	/
CCOc1cccc(C=Nc2cc(C)cc(C)c2O)c1O	-46%	?	/	4µM*	-12%	?
CCO/C(C)=N/n1c2nc3ccccc3nc2c2c(=O)n(CC(C)C)c(C)nc21	-2%	0%	2.3µM*	-35%	8%	2.9µM*
COc1ccc2c(CC(=O)Nc3ccc(C)cc3)coc2c1	/	21%	/	4%	/	/
O=S(=O)(Nc1ccc(O)c2ccccc12)c1ccc(Br)cc1	11µM*	-3%	?	20µM*	-9%	4.7µM*
SMILES	AmpC inh no detg	AmpC detergent	Pf growth 96h	Sm TGR block	SARS PLP yeast	Pf growth 48h
CCc1ccccc1NC(=O)COC(=O)C1C2CC3OC(=O)C1C3C2 (configuration not stated)	-7%	9%	53%	2%	5%	35%
COc1ccc(-c2cc(-c3ccccc3)c(C#N)c(SCC(=O)Nc3ncc(C)s3)n2)cc1	-34%	-1%	-13%	12%	?	13µM*
O=C(NN=C1CCCCCCCCCCC1)c1ccncc1	-15%	-12%	42%	-4%	1%	13%
CC(C)Cn1cnc2c1c(=O)n(CC(=O)NC(=O)NC(C)(C)C)c(=O)n2Cc1ccccc1	66%	?	?	8%	2%	2.9µM*
O=C(O)c1ccc(C[n+]2c(-c3ccccc3)csc2Nc2ccccc2)cc1	-15%	-8%	19%	-19%	10%	14%
Cc1ccc(/C=N/Nc2ccc3ccccc3n2)o1	-1%	2%	-89%	-34%	-3%	77%
CCOc1ccc(S(=O)(=O)N2CCN(C(=S)NCc3ccccc3)CC2)cc1	-50%	4%	2.1µM*	-1%	-1%	2.3µM*
O=C(C(=O)N1CCN(c2cccc(Cl)c2)CC1)N1CCCCC1	-2%[2.29 µM]	-4%	1%	2%	-1%	22%
Cc1ccc(CNC(=O)c2ccc(N3CCC4(CC3)CC(c3ccccc3)=NO4)c(N)c2)cc1	-38%	0%	33%	4%	-3%	-13%
COc1ccc(NC(=O)CN(C)C(=O)c2cn(-c3ccccc3)nc2-c2ccc(OC)cc2)cc1	10%	?	?	2%	-1%	13µM*
O=C1CS/C(=N/N=C\c2ccn[nH]2)N1	-8%	-12%	1.9µM*	12%	2%	-22%
CC1(C(=O)O)CCC(C(=O)Nc2ccccc2O)C1(C)C (configuration not stated)	-12%	1%	12µM*	1%	0%	/
Cn1c(=O)c2c(nc(N3CCCCCC3)n2Cc2cccc3ccccc23)n(C)c1=O	-3%	-10%	0%	3%	-8%	?
O=C(c1c[nH]c2ccccc12)C(O)C(c1ccccc1)N1CCOCC1 (configuration not stated)	-24%	-12%	13%	-14%	4%	-4%
COc1ccc(S(=O)(=O)N(CC(=O)NC2CCCCC2)c2ccc(F)cc2)cc1	-6%	-4%	7.4µM*	3%	3%	33%
CCc1ccccc1NC(=O)CSC1=Nc2ccccc2C2=NC(Cc3ccccc3)C(=O)N12 (configuration not stated)	/	3%	/	-1%	/	/
C#CC[N+](C)(C)CC#Cc1ccccc1	1%	-1%	95%	-14%	0%	1.7µM*
COc1ccccc1NC(=O)c1sc2nc(-c3cc4cc(Cl)ccc4oc3=O)[nH]c(=O)c2c1C	/	-1%	/	-13%	/	/
CC(C)N1CCN(CCCc2ccccc2)CC1CCO (configuration not stated)	-27%	?	13µM*	7%	1%	-8%
